For experiment [1], the system named is Human papillomavirus type 1a protein E7 (residues 44-93). The experiment can be described thus: small molecules binding HPV E7 44-93 – biochemical, small-molecule microarray, residues 44-93, 635 nm fluorescence, primary screen (AID 1108).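 Note: E7 fragment applied at 1 µg/mL in TBST for 1 h at 4 C; score combines spot fluorescence with its signal to noise ratio.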 The settings on record: fluorescence 635 nm, higher = more signal.
Experiment [2] is described as follows: hepatitis C replication reporter changes, two-sided – Huh7 cells, luciferase reporter, HCV replication inhibitor project, primary screen (AID 1109).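 Note: huh7 hepatoma cells harbouring a luciferase neomycin HCV replicon reporter; luciferase luminescence as measure of HCV replicon replication; test concentration not given here.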 The settings on record: Huh7 HCV replicon luciferase reporter, 48 h; higher = more signal. For orientation: Reporter assays use an easily measured gene product as a stand-in for the process of interest.
The target in experiment [3] is Left-right determination factor 2 (Homo sapiens) (UniProt O00292). The experiment can be described thus: small molecules binding LEFTY2 protein – biochemical, small-molecule microarray, 635 nm fluorescence scan, primary screen (AID 1110). The settings on record: higher = more signal.
Sequence of Left-right determination factor 2 (Homo sapiens) (O00292 whole entry, looked up): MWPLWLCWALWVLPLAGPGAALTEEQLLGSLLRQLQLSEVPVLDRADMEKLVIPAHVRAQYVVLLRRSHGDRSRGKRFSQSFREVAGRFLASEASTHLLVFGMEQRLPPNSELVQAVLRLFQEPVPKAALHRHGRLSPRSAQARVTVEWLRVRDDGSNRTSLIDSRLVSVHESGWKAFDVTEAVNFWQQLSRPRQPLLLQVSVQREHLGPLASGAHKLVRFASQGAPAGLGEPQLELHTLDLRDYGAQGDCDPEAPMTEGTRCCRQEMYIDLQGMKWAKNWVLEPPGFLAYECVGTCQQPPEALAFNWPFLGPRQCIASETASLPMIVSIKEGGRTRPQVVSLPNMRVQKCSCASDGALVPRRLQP
The target in experiment [4] is Calmodulin-1 (Homo sapiens) (UniProt P0DP23). Put plainly: small molecules binding calmodulin-1 with EGTA – biochemical, small-molecule microarray, Cy5-labelled CALM1, profiling panel (AID 1111).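 Note: labelled calmodulin applied in Tris saline Tween buffer holding calcium plus EGTA and DTT.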 Particulars: Cy5-CALM1 binding fluorescence, higher = more signal.
Experiment [5] shares this target. Put plainly: small molecules binding Ca-loaded calmodulin-1 – biochemical, small-molecule microarray, Cy5-labelled CALM1, plus calcium, artefact control for SMM control-protein annotation, profiling panel (AID 1112).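 Note: score merges spot fluorescence with signal to noise from triplicate slides.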 Particulars: Cy5-CALM1 binding fluorescence, higher = more signal.
A short description of experiment [6]: probe aWnt5a binding to arrayed compounds – biochemical, biotinylated probe, 635/667 nm fluorescence, primary screen (AID 1113).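 Note: score merges 667 nm fluorescence intensity with signal-to-noise per printed feature.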 Particulars: small-molecule microarray, higher = more signal.
Experiment [7] can be described thus: probe aShh binding to arrayed compounds – biochemical, biotinylated probe, 635/667 nm fluorescence, primary screen (AID 1114).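 Note: probe is biotin-labelled aShh protein from a stem cell growth factor screen; measures binding of labelled protein to compounds printed on the slide; score merges feature fluorescence at 667 nm with signal-to-noise.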 Particulars: small-molecule microarray, higher = more signal.
Experiment [8] is described as follows: probe aNog binding to arrayed compounds – biochemical, biotinylated probe, 635/667 nm fluorescence, primary screen (AID 1115).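 Note: probe is biotinylated aNog protein used at 0.15 µg/mL for 1 h at 4 C; z-score combines 667 nm fluorescence of each spot with its signal to noise.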 The settings on record: small-molecule microarray, higher = more signal.
In experiment [9] the target is Torsin-1A-interacting protein 1 (Homo sapiens) (UniProt Q5JTV8). Put plainly: compound microarray binding of lysate hLAP1 – cell lysate, small-molecule microarray, COS7 lysate, 635/667 nm fluorescence, primary screen (AID 1116). The settings on record: 635 nm fluorescence, higher = more signal.
Sequence of Torsin-1A-interacting protein 1 (Homo sapiens) (Q5JTV8 whole entry, looked up): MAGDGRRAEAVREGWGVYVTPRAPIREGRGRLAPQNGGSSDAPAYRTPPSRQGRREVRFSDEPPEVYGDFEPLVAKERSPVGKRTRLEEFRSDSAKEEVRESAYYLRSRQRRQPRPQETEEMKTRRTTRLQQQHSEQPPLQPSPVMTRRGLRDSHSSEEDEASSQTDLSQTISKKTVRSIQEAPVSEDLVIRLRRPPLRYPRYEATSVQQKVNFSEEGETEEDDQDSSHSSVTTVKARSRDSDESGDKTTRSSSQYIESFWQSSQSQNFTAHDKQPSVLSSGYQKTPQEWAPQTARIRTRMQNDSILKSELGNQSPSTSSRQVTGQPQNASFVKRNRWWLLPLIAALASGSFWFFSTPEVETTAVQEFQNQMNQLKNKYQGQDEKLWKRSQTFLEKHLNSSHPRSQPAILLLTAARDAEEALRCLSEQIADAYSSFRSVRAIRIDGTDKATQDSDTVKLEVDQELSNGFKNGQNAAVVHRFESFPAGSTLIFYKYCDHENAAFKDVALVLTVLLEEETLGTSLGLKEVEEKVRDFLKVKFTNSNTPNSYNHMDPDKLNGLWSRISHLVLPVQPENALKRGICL
The target of experiment [10] is Alpha-bungarotoxin (Bungarus multicinctus) (UniProt P60615). The experiment can be described thus: compounds binding labelled alpha-BTX control protein – biochemical, small-molecule microarray, Alexa647 label, 635/667 nm fluorescence, artefact control for SMM control protein annotation, profiling panel (AID 1117). Particulars: alpha-BTX-A647 binding fluorescence, higher = more signal.
Sequence of Alpha-bungarotoxin (Bungarus multicinctus) (P60615 whole entry, looked up): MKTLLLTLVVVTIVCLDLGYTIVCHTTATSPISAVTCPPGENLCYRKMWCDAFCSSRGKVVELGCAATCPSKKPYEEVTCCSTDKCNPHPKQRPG

A further experiment concerns the target Albumin (Bos taurus) (UniProt P02769). Put plainly: compounds binding labelled BSA control protein – biochemical, small-molecule microarray, Alexa647 label, 635/667 nm fluorescence, artefact control for SMM control protein annotation, profiling panel (AID 1118).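 Note: score merges 667 nm emission intensity and signal-to-noise per printed compound spot.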 Particulars: BSA-A647 binding, fluorescence 635 nm, higher = more signal.
The nature of experiment [11]: probe aXIP binding to arrayed compounds – biochemical, NeuroSMM set, 635/667 nm fluorescence, primary screen (AID 1119).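 Note: probe is the protein aXip251-270 applied at 1 µg/mL to compound-printed slides; binding of probe to printed compounds measured as 667 nm fluorescence plus signal to noise.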 The settings on record: small-molecule microarray, higher = more signal, called active from +8 up or from −8 down.
Experiment [12] in a line: probe aNOTCH3 binding on compound microarray – biochemical, small-molecule microarray, 635/667 nm fluorescence, primary screen (AID 1120).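 Note: probe is a biotin-tagged antibody raised against NOTCH3 rather than NOTCH3 protein; score merges spot fluorescence near 667 nm with spot signal to noise.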 Particulars: higher = more signal.
Experiment [13] in a line: probe aNOTCH2 binding on compound microarray – biochemical, small-molecule microarray, 635/667 nm fluorescence, primary screen (AID 1121).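 Note: score merges feature fluorescence read at 667 nm with its signal to noise.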 Particulars: higher = more signal.
Experiment [14] deals with Carbonic anhydrase 2 (Homo sapiens) (UniProt P00918). Put plainly: compounds binding carbonic anhydrase 2 – biochemical, small-molecule microarray, Alexa647-labelled CAII, profiling panel (AID 1122). The settings on record: CAII-A647 binding fluorescence, higher = more signal.
Experiment [15] is described as follows: COS7 lysate on small-molecule microarray, probe aHis, 635 nm (AID 1123).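 Note: z-score combines 667nm fluorescence intensity with signal-to-noise per printed compound spot.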 Particulars: COS7 cell lysate, fluorescence, higher = more signal.
The nature of experiment [16]: probe aLAP1 signal on lysate-treated microarray – cell lysate, small-molecule microarray, COS7 lysate, primary screen (AID 1124).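 Note: lysate comes from COS7 cells expressing LAP1 and is applied at 0.3 µg/mL; score merges spot fluorescence near 667 nm with signal-to-noise over triplicate slides.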 The settings on record: probe aLAP1, fluorescence, higher = more signal.
The subject of another experiment is Sam68 (KHDRBS1). The experiment can be described thus: compounds binding KHDRBS1 protein – biochemical, small-molecule microarray, 635 nm fluorescence, primary screen (AID 1125).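 Note: score merges 667 nm channel intensity with signal to noise over triplicate slides.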 The settings on record: higher = more signal.
In experiment [17] the test system is Chordin-like protein 2 (CHRDL2). Put plainly: compounds binding chordin-like 2 – biochemical, small-molecule microarray, 635 nm fluorescence, primary screen (AID 1126).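 Note: printed compound slides probed with Chrdl2 protein at 4 µg/mL for 1 h at 4 C; score merges 667 nm emission intensity with signal to noise over three replicate slides.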 Particulars: fluorescence 635 nm, higher = more signal.
Experiment [18] deals with Concanavalin-A (Canavalia ensiformis) (UniProt P02866). The experiment can be described thus: compounds binding concanavalin A lectin – biochemical, small-molecule microarray, Alexa647 label, 635 nm, artefact control for SMM control protein annotation, primary screen (AID 1127).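 Note: z combines 667 nm emission intensity with signal-to-noise across three replicate slides.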 The settings on record: ConA-A647 binding fluorescence, higher = more signal.
Sequence of Concanavalin-A (Canavalia ensiformis) (P02866 whole entry, looked up): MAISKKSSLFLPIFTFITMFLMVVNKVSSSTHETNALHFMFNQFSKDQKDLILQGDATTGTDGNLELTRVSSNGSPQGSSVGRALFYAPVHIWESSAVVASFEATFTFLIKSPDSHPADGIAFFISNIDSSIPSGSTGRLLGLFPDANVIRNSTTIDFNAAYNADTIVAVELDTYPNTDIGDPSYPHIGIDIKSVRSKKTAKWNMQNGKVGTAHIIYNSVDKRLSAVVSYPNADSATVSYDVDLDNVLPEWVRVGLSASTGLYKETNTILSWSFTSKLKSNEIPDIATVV

The structures appear in SMILES notation. Activity calls are given as the source filed them.

Sequence of Albumin (Bos taurus) (P02769 whole entry, looked up): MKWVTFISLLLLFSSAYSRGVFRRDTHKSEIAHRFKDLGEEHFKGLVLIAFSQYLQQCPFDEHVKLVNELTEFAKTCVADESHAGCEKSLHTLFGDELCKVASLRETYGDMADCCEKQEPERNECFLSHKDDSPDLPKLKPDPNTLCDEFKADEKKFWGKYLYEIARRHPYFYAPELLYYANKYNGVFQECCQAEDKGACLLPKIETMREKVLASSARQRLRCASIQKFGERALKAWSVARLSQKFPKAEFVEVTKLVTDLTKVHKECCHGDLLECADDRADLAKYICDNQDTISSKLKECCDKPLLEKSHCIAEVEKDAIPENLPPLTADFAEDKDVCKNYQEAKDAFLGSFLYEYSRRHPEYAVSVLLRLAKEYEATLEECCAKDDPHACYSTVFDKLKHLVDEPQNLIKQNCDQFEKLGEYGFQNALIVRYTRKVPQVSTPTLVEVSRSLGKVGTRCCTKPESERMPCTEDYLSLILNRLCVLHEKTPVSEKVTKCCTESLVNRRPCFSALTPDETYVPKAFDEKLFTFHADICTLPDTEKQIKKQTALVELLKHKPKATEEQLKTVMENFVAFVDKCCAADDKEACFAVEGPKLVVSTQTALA

Take `C#CCN(C(/C=C/c1ccccc1)CO)C(C(=O)O)c1ccccc1` (stereo not given): the composite z-score in [1] is -0.943; in experiment [3], 0.111; in experiment [4], -0.238; in experiment [5] it was -0.707; in [6], -0.0981; in [7] it was -0.2. The composite z-score was -0.242 in experiment [8]; -0.58 in experiment [9]; 0.127 in experiment [10]; -0.56 in the experiment with Albumin (Bos taurus); -0.389 in [12]; -0.181 in [13]. Also, the composite z-score in experiment [14] is -0.199; in experiment [15], -0.21; in [16], -0.0599; with Sam68 (KHDRBS1), -1.12; in experiment [17], 0.0041; in experiment [18], 0.0529. The compound further gave a z-score in experiment [2] of -0.206. Further, in [11], the composite Z-score was 0.535 (inactive).
Turning to `[N-]=[N+]=NCc1ccccc1C[C@]1(C(=O)NCC(O)CO)N=C(c2ccc(OCCCO)cc2)O[C@H]1c1ccccc1N=[N+]=[N-]` (stereo not given in full), the composite z-score in experiment [1] is 1.38; in experiment [3], -1.22; in [4], 1.03; in experiment [5] it was 1.04; in [6], 0.0633; in experiment [7], 0.14. The composite z-score was 1.18 in experiment [8]; 1.4 in experiment [9]; 1.75 in experiment [10]; 0.675 in the experiment with Albumin (Bos taurus); 0.254 in experiment [12]; -0.0059 in experiment [13]. Besides, the composite z-score in experiment [14] is 0.652; in experiment [15], 1.57; in experiment [16], 0.0131; in the experiment on Sam68 (KHDRBS1), 0.283; in [17], -0.44; in experiment [18] it was 0.565. This compound returned a z-score in experiment [2] of -1.47. Further, in [11], the composite Z-score was 0.529 (inactive).
Regarding `CC1=C2[C@@H](CCc3ccccc3)OB(O)C[C@@H]2n2c(=O)n(-c3ccccc3)c(=O)n2C1`, the composite z-score in experiment [1] was 0.352; in [3], 0.664; in experiment [4], 0.177; in experiment [5], -0.878; in [6], -0.096; in [7], 0.133. For the same compound, the composite z-score in [8] was -0.198; in experiment [9], 0.543; in experiment [10], -0.027; with Albumin (Bos taurus), 0.201; in experiment [12], 0.199; in [13], -0.11. Further, the composite z-score in [14] is 0.478; in experiment [15], 0.224; in experiment [16], 0.0327; in the experiment on Sam68 (KHDRBS1), 0.617; in experiment [17], 0.469; in experiment [18] it was 1. In addition, in [2], the z-score was -1.23. Also, the composite Z-score in [11] is 0.131 (inactive).
In the case of `C[C@]1(C(=O)NCc2ccccc2)c2ccccc2C(=O)N(Cc2ccc(OC(F)(F)F)cc2)[C@H]1c1ccc(CO)cc1`, the composite z-score is 1.39 in experiment [1]; -0.579 in experiment [3]; -0.119 in experiment [4]; 0.122 in experiment [5]; -0.0882 in [6]; -0.304 in experiment [7]. Besides, the composite z-score in experiment [8] is -0.381; in [9], 0.696; in [10], -0.141; with Albumin (Bos taurus), -0.125; in [12] it was -0.211; in [13], -0.103. Besides, the composite z-score in [14] is 0.681; in experiment [15], 1.78; in experiment [16], 0.107; in the experiment with Sam68 (KHDRBS1) it was 0.426; in [17] it was -0.256; in experiment [18], 0.592. This compound also yielded a z-score in [2] of 0.0711. Further, in experiment [11], the composite Z-score is 0.843 (inactive).
Consider `CC(C)CNC(=O)[C@@H]1c2ccccc2C(=O)N(Cc2cc(C(F)(F)F)cc(C(F)(F)F)c2)[C@H]1c1ccc(CO)cc1`, for which the composite z-score in experiment [1] was -0.337; in experiment [3] it was -0.488; in experiment [4], -0.128; in experiment [5] it was 0.401; in experiment [6], 0.0437; in experiment [7], -0.155. Moreover, the composite z-score in experiment [8] was -0.247; in experiment [9] it was -0.0708; in experiment [10], -0.141; in the experiment with Albumin (Bos taurus), -0.881; in [12], 0.0596; in experiment [13], 0.127. The composite z-score was 0.5 in [14]; 0.361 in [15]; 0.0574 in experiment [16]; -0.636 in the experiment on Sam68 (KHDRBS1); -0.629 in [17]; -0.928 in experiment [18]. The z-score in experiment [2] was -0.195. Further, in [11], the composite Z-score was 0.0089 (inactive).
Regarding `Cc1ccc(S[C@]2(C(=O)NCc3ccccc3)CC(=O)N(Cc3ccccc3)[C@@H]2c2ccc(CO)cc2)cc1`, the composite z-score in experiment [1] is 1.42; in [3] it was -0.934; in experiment [4], -0.344; in experiment [5] it was -0.195; in experiment [6] it was -0.0395; in [7] it was -0.0977. Moreover, the composite z-score in [8] was -0.364; in experiment [9], 1.2; in [10], -0.593; in the experiment with Albumin (Bos taurus), -0.398; in experiment [12], -0.25; in experiment [13], -0.149. For the same compound, the composite z-score in [14] is 0.654; in [15], 1.86; in experiment [16], 0.569; in the experiment with Sam68 (KHDRBS1), 0.176; in experiment [17], -0.525; in experiment [18] it was 0.423. The same compound showed a z-score in [2] of -2.1. For the same compound, in experiment [11], the composite Z-score was 0.115 (inactive).
As to `O=C1O[C@H](c2ccccc2)[C@H](c2ccccc2)N2[C@H]1[C@@H](C(=O)NC[C@H](O)c1ccccc1)[C@]1(C(=O)Nc3ccc(C#CCCO)cc31)[C@H]2c1ccc(O)cc1`, the composite z-score in [1] was -0.453; in experiment [3], -0.47; in experiment [4], -0.6; in experiment [5], -0.158; in [6], -0.202; in [7], 0.0469. In addition, the composite z-score in experiment [8] was -0.0725; in experiment [9] it was 0.0234; in experiment [10], -1.61; in the experiment with Albumin (Bos taurus), -0.746; in [12] it was -0.0259; in [13], -0.14. The composite z-score in [14] was -0.702; in [15], 0.155; in experiment [16], 1.11; with Sam68 (KHDRBS1), -0.317; in experiment [17], -0.316; in experiment [18] it was -0.743. The z-score in experiment [2] was -1.07. Further, the composite Z-score in experiment [11] was 1.33 (inactive).
As for `O=C(CS)NCCCCCCNC(=O)[C@@H]1C[C@@H]2C(=O)N3CCC[C@H]3C(=O)N2[C@@H]1c1ccc(O)cc1`, the composite z-score in [1] is 1.41; in [3], -0.793; in experiment [4], 0.347; in experiment [5] it was 0.0689; in [6] it was 0.0868; in experiment [7], -0.0146. The composite z-score in experiment [8] was -0.264; in experiment [9], 1.35; in experiment [10] it was 0.139; with Albumin (Bos taurus) it was -0.766; in experiment [12] it was -0.273; in experiment [13], -0.116. The composite z-score in experiment [14] amounted to 0.645; in experiment [15], 2.88; in experiment [16] it was 0.827; with Sam68 (KHDRBS1), 0.5; in experiment [17], 0.361; in experiment [18], 0.443. Besides, in experiment [2], the z-score is -0.695. In addition, the composite Z-score in [11] is 3.04 (inactive).

(Values after PubChem BioAssay.)
